Shown are actives, neighbours in structure and some others; about 6.2% of the full set was active somewhere.
AHR act – AHR activators, primary screen, cell-based, luminescence, luciferase reporter, human. AID 2796, 2010. 320,000 compounds, 2.5% hits. AHR-responsive luciferase reporter cells. Aryl hydrocarbon receptor (Homo sapiens), P35869. activation, % at 5 µM; in the data active = activation above about 47%
GRIN3A LBD mod – binders of NR3A ligand-binding domain, primary screen, biophysical, differential scanning fluorimetry, uHTS. NR3A LBD differential scanning fluorimetry, Tm shift; 0% = protein alone, 100% = glycine-bound protein. 340,000 compounds, 2.5% hits. AID 1259313, 2017. Glutamate receptor ionotropic, NMDA 3A (GRIN3A) ligand-binding domain. Tm shift relative to glycine control, % at 25 µM;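 active = melting temperature shift of at least 10% of the positive control shift, at one fixed dose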
H9c2 protect – cardioprotection against H2O2-induced cell death, primary screen, uHTS, H9c2 cells, ATPLite luminescence | H9c2 cardiomyocytes, H2O2 injury protection, 2 h | protection from H2O2 cell death, % at 20 µM | 360,000 compounds, 0.63% hits | AID 588492, 2011;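 active = compounds giving at least 50% protection of heart cells from peroxide-induced death in the single-dose screen, raw or plate-pattern-corrected value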
Mot1-301 SUMO – yeast Mot1-301 growth rescue at high temperature, primary screen, SUMOylation pathway inhibitor project, S. cerevisiae, ATP luminescence, 38.5C | S. cerevisiae Mot1-301 growth rescue; percent above DMSO median, 100 means doubled | growth rescue, % at 18.8 µM | 320,000 compounds, 1% hits;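 active = every valid replicate shows activation above 250% relative to neutral control wells; inactive = the rest, any valid replicate at or below 250%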
NTR1 ag – agonists of human NTR1, primary screen, imaging, U2OS cells, beta-arrestin-GFP, high content | Neurotensin receptor type 1 (Homo sapiens), P30989 | AID 493036, 2011 | activation, % at 20 µM | 330,000 compounds, 0.17% hits | NTR1-U2OS beta-arrestin-GFP spot imaging, agonist mode;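 active = activation at or above 40% of the spot to cytoplasm intensity ratio, with at least 20 cells analyzed; inconclusive = wells under 20 cells, flagged as cytotoxic or low count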
Target sequence (P30989 whole entry, looked up): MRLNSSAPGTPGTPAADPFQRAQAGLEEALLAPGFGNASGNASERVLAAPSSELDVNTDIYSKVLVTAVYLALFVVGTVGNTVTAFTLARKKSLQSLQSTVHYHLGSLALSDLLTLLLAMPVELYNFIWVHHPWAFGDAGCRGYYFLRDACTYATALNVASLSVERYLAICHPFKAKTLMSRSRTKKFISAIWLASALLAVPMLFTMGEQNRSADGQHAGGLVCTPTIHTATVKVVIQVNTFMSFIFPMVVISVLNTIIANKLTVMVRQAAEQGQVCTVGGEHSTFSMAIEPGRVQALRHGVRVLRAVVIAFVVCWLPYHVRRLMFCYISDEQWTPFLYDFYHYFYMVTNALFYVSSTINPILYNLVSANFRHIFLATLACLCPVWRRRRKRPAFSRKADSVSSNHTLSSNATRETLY
AI-2 QS modul – Vibrio harveyi AI-2 quorum sensing modulators, primary screen, JMH597 strain, luminescence/OD600 ratio; Vibrio harveyi JMH597 AI-2 luminescence/OD600 ratio, 9 h; stronger effect = lower value; strain lacks LuxN and CqsS sensors; 0 = neutral-control median; activity change, % at 7.5 µM; 300,000 compounds, 0.4% hits; AID 2094, 2009; in the data active = activity change below about -75%, passing the limit was not always enough; inconclusive = no clear call, values can overlap the other calls;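 note: luminescence divided by OD600 gain over 9 h not by final OD600 alone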
JMH597 growth – Vibrio harveyi growth inhibition, confirmation, counter-screen for AI-2 quorum sensing project, JMH597 strain, OD600 absorbance; shares compounds with AI-2 QS modul; 9 h; lacks LuxN and CqsS sensors; growth inhibition, % at 7.5 µM; 750 compounds, 1% hits;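 active = every replicate shows growth inhibition above 50%; inconclusive = at least half, but not all, replicates pass that cutoff; inactive = fewer than half of replicates pass it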
BB721 lum counter – luminescence inhibition in constitutive-on V. harveyi, confirmation, counter-screen for LuxS inhibitor project, strain BB721, luminescence readout. shares compounds with AI-2 QS modul. Vibrio harveyi BB721 luminescence, 9 h. inhibition, % at 7.5 µM. 750 compounds, 95% hits. AID 2727, 2010;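 active = inhibition above about 80% in every replicate, not just on average, limit read from the data; inconclusive = at least half of replicates past the limit, but not all; inactive = fewer than half of replicates past the limit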
BB721 growth – growth inhibition of V. harveyi BB721, confirmation, cytotoxicity control for AI-2 quorum sensing inhibitors, strain BB721, absorbance OD600 | 750 compounds, 3% hits | growth inhibition, % at 7.5 µM | AID 2728, 2010 | shares compounds with AI-2 QS modul | Vibrio harveyi BB721 growth, 9 h;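 active = every replicate shows growth inhibition above 50%; inconclusive = at least half but not all replicates above 50% inhibition; inactive = under half of replicates above 50% inhibition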
AI-2 QS JMH597 – Vibrio harveyi AI-2 signaling luminescence modulation – JMH597 strain, confirmation; Vibrio harveyi JMH597 AI-2 quorum sensing luminescence, 9 h; luxN and CqsS knockout, AI-2 only; AID 2736, 2010; 750 compounds, 97% hits; inhibition, % at 7.5 µM; shares compounds with AI-2 QS modul;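 active = every replicate shows more than 75% inhibition of signal versus neutral control wells; inconclusive = half to three quarters of replicates exceed 75% inhibition; inactive = fewer than half of replicates exceed 75% inhibition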
Mot1 SUMO dose – growth restoration of Mot1-301 yeast on galactose, dose response, SUMO pathway inhibitor project, whole organism, S. cerevisiae, ATP luminescence, cherry-picked samples. shares compounds with Mot1-301 SUMO. S. cerevisiae Mot1-301 galactose growth, 24 h; -100 = growth of slx-deleted rescue strain. growth activity, percent, % at 42 µM. 2,300 tested, under 10 active;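 active = Signal drops as the depositor expects, and the fitted half-maximal dose is no more than ten times the top valid tested dose; inconclusive = Poor fit, or a flat curve whose signal drops by 30% to 70%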;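 note: more negative values mean stronger growth rescue toward the control strain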
AHR act confirm – AHR activators, confirmation, cell-based, luminescence, luciferase reporter, human. shares compounds with AHR act. human cells, AHR-responsive luciferase reporter. activation, % at 9 µM. 2,300 compounds, 87% hits; in the data active = activation above about 49%;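 note: HepG2 hepatoma cells carrying a DRE-driven firefly luciferase reporter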
PXR counter – human PXR activators, counter-screen for AHR activator project, cell-based, luciferase luminescence | cell-based PXR reporter | activation, % at 11.6 µM | AID 434939, 2010 | shares compounds with AHR act | 2,300 compounds, 88% hits; in the data active = activation above about 11%;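 note: human hepatoma DPX-2 cells expressing full-length human PXR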
Large screens that a line does not name were inactive (follow-up assays come after a bar, where shown).

O=C(Cn1cnc2ccccc2c1=O)Nc1ccc(S(=O)(=O)N2CCCC2)cc1	AI-2 QS modul -97 | JMH597 growth inactive | BB721 lum counter 100 | BB721 growth inactive | AI-2 QS JMH597 100
CCN1CCN(CCCNC(=O)c2ccc(NC(=O)C3=C(C)OCCS3)cc2)CC1	none
CCN1C(=O)N(c2ccc(Cl)cc2)C(C)=CC1(C)C	Mot1-301 SUMO 837.0 | Mot1 SUMO dose inactive
O=C(CNc1ccc(Br)cc1)c1ccc(O)cc1	AI-2 QS modul -82 | JMH597 growth inactive | BB721 lum counter 90 | BB721 growth inactive | AI-2 QS JMH597 93
Cc1ncoc1C(=O)Nc1ccc(Oc2ccccc2)cc1	AI-2 QS modul -96 | JMH597 growth inactive | BB721 lum counter 99 | BB721 growth inactive | AI-2 QS JMH597 99
COC(=O)c1ccc(NC(=O)CCN2CCN(c3ccccc3)CC2)cc1	Mot1-301 SUMO 519.5 | Mot1 SUMO dose inactive
O=C(Nc1cccc2ccccc12)c1csc([C@@H]2C[C@H](O)[C@@H](CO)O2)n1	none (no result: AHR act, GRIN3A LBD mod, Mot1-301 SUMO, NTR1 ag, AI-2 QS modul)
Cc1nn(CC(=O)Nc2ccc(C(=O)N3CCCC3)cc2)c(=O)c2ccccc12	AHR act 86, AI-2 QS modul -83 | JMH597 growth inactive | BB721 lum counter 94 | BB721 growth inactive | AI-2 QS JMH597 96 | AHR act confirm inactive | PXR counter inactive
Cn1c(-c2ccc(Br)o2)nc2ccccc21	none
Cc1ccc2nc(NC(=O)COC(=O)c3ccco3)sc2c1	AI-2 QS modul -92 | JMH597 growth inactive | BB721 lum counter 98 | BB721 growth inactive | AI-2 QS JMH597 99
Cc1cc(Nc2ccc(Cl)cc2)n(-c2ccccc2)n1	none
CN(C)S(=O)(=O)c1cccc(C(=O)Nc2ccccc2[N+](=O)[O-])c1	none
Cc1nc2ccccc2c2ncccc12	Mot1-301 SUMO 613 | Mot1 SUMO dose inactive
COCCCNc1nc(N)c([N+](=O)[O-])c(NCc2ccccc2)n1	none
Cc1cc(C)nc(NC2=NCC(=O)N2c2ccccc2)n1	none
Cc1[nH]oc(=O)c1N=Nc1c(Cl)cccc1Cl	Mot1-301 SUMO 358.3 | Mot1 SUMO dose inactive
Cc1ccn2cc(-c3cnoc3C)nc2c1	Mot1-301 SUMO 691.6 | Mot1 SUMO dose inactive
OC(c1ccc(F)cc1)c1nc(-c2ccncc2)cs1 (centres undefined)	none (no result: AHR act, GRIN3A LBD mod, Mot1-301 SUMO, NTR1 ag, AI-2 QS modul)
CN(C)c1ccc(-c2sc(Nc3ccccc3)n[n+]2-c2ccc(F)cc2)cc1	none
CCc1nc(SCc2ccccc2C)n[nH]1	none (no result: AHR act)
CCOC(=O)N1CCN(C(=O)/C=C/c2ccc(C(C)(C)C)cc2)CC1	none
COc1ccc(NC(=O)/C(C#N)=C\c2ccc(Br)o2)cc1	none
O=C1CCCN1CCC1CCN(C2CC(=O)N(c3ccc(Cl)cc3)C2=O)CC1 (centres undefined)	Mot1-301 SUMO 503 | Mot1 SUMO dose inactive
Nc1cc(=O)[nH]c(=O)n1CCc1ccccc1	Mot1-301 SUMO 541.9 | Mot1 SUMO dose inactive
CCOc1ccc(C(=O)c2cccs2)cc1	Mot1-301 SUMO 387 | Mot1 SUMO dose inactive
O=S(=O)(NCc1ccccc1)c1ccc(NC(=S)NCc2ccco2)cc1	AI-2 QS modul -97 | JMH597 growth inactive | BB721 lum counter 100 | BB721 growth inactive | AI-2 QS JMH597 100
Cc1cccc(NC(=O)Nc2ccccc2[N+](=O)[O-])n1	none
Cc1c(C2(O)CCCCC2)[nH]c2ccc(C#N)cc12	Mot1-301 SUMO 369.9 (no result: AI-2 QS modul) | Mot1 SUMO dose inactive
CCc1cc(C(=O)N2CCN(c3ncc(C(F)(F)F)cc3Cl)CC2)sc1C	none
COC(=O)N/N=C/c1cc(Br)ccc1O	none
CC1CCN(C(=O)c2ccc(-n3cnnn3)cc2)CC1	none
Cc1ccc(C)c(NC(=O)COC(=O)c2ccc3c(c2)OCO3)c1	Mot1-301 SUMO 975.0 | Mot1 SUMO dose inactive
O=C(Nc1ccc(Nc2ccccc2)cc1)c1ccc(Cl)cc1[N+](=O)[O-]	GRIN3A LBD mod 12, AI-2 QS modul -86 | JMH597 growth inactive | BB721 lum counter inconclusive | BB721 growth inactive | AI-2 QS JMH597 91
CCCCN1CC(COC)Oc2cccc(F)c2S1(=O)=O (centres undefined)	none (no result: AHR act, Mot1-301 SUMO, NTR1 ag, AI-2 QS modul)
CCOC(=O)C1=C(C)NC(C)=C(C(=O)OCC)C1C(=O)OC1CCOC1=O (centres undefined)	Mot1-301 SUMO 462.5 | Mot1 SUMO dose inactive
CS(=O)(=O)c1ccc(NC(=O)CCN2C(=O)C3CC=CCC3C2=O)cc1 (centres undefined)	none
COc1cc(CN2CCC(Oc3cc(C(=O)NC4CC4)ccc3OC)CC2)cc(OC)c1	Mot1-301 SUMO 393.3 | Mot1 SUMO dose inactive

Screening results (PubChem)
